Values joined by “and” are separate entries in the source; they are usually repeats but may differ in a detail not shown here. Identical values can stand only once. The panel holds about 83,000 compounds, 20% with a hit somewhere; the sample as a whole holds those more often.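 Note: values are percent growth. 100 is the growth of untreated cells, values between 100 and 0 indicate rising inhibition; between -100 and 0 indicates cell death.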 Unmarked numbers belong to inactive results. Active and inactive are the calls of the source.
Tested on: SW-620 colon
Assay: NCI-60 one-dose screen, 48 h (100 = growth as untreated, 0 = no growth, -100 = all killed)
Details: 10 µM
Protocol: Growth inhibition of the SW-620 human tumor cell line is measured as a screen for anti-cancer activity. Cells are grown in 96 well plates and exposed to the test compound for 48 hours. Compounds are tested at a single concentration, which is 10^-5 M for most compounds. The reported endpoint is percent growth (GI% or GIPRCNT), where numbers from 0 - 100% represent growth inhibition, and numbers from -100% - 0 represent cell death. For example, a value of 40 represents 60% growth inhibition. A value of 0 means no net growth occurred over the course of the experiment. A value of -40 indicates 40% of cells at the beginning of the experiment died by the end of the experiment. A value of -100 means all cells are dead at the end of the experiment.
NCI-60 Human Tumor Cell Lines Screen was performed using the standard one-dose NCI protocol, which is described in more detail at https://dtp.cancer.gov/discovery_development/nci-60/default.htm.
Compounds with GIPRCNT values below 10 were considered active. Activity score was based on GIPRCNT using the following formula: […]
Score is 0 for GIPRCNT values of 100 or above, 50 for GIPRCNT values of 0, and 100 for GIPRCNT values of -100.

Q: COc1ccc(C(=O)/C=C/c2ccc(OCc3ccc(Cl)cc3)cc2)cc1OC was tested. Which growth did it give?
A: 103%

Same assay, conditions: 10 µM unless noted

Q: How did the growth turn out when C=C(CNCCc1ccc(O)cc1)[C@@H]1CC[C@]2(CO)CC[C@]3(C)[C@H](CC[C@@H]4[C@@]5(C)CCC(NCCc6ccc(O)cc6)C(C)(C)[C@@H]5CC[C@]43C)[C@@H]12 (stereo not given in full) was run?
A: -74.1% (active)

Q: How did the growth turn out when CCNC(=S)n1nc(SC)c(C(=O)OCC)c1N was run?
A: 102%

Q: For Cc1ccc(-c2nc3nc(-c4ccc(F)cc4)nc(N4CCCNCC4)c3o2)cc1, which growth is on record?
A: -84.6% (active)

Q: Which growth does the source give for O=C(Nc1cc(C(F)(F)F)cc(C(F)(F)F)c1)c1cc(Cl)ccc1O here?
A: 2% (active) and 5.7% (active)

Q: Which growth does the source give for COc1cc(C=O)ccc1Oc1ccc([N+](=O)[O-])cc1[N+](=O)[O-] here?
A: 91.7%

Q: For COCCn1cc(-c2csc(-c3cn(C)c4ccc(F)cc34)n2)c2cccnc21, which growth is on record?
A: 37.6%

Q: How did the growth turn out when O=c1c2c([nH]c3ccccc13)CCCC2 was run?
A: 92.6% and 16.1%

Q: With COc1ccc(-c2cc3cnc4ccccc4c3oc2=O)cc1 as the compound, how does the growth read?
A: 95.8%

Q: With O=c1c(/C=C/c2ccco2)nnc2sc(Nc3ccc(Cl)cc3)nn12 as the compound, how does the growth read?
A: 103%

Q: With O=Nc1ccc(NO)c2ccccc12 as the compound, how does the growth read?
A: 86% and 52.3%

Q: With O=C(CCN1CCOCC1)Nc1cccc(-n2cc(-c3ccncc3)c(-c3ccc(Cl)c(O)c3)n2)c1 as the compound, how does the growth read?
A: 23.4%

Q: With O=C1Nc2ccccc2/C1=C/c1cccn1CCCCCn1c2ccccc2c(=O)c2ccccc21 as the compound, how does the growth read?
A: 100%

Q: With COc1ccc2nc3cc(Cl)ccc3c(NCCCNCCC(C)O)c2c1 (stereo not given) as the compound, how does the growth read?
A: -22.2% (active)

Q: For S=c1nc(CS)[nH]c2ccccc12, which growth is on record?
A: 98.5%

Q: CCOC(=O)c1cnn(CC(O)CC)c1NC(=O)NCc1ccccc1C(F)(F)F (stereo not given) was tested. Which growth did it give?
A: 108%

Q: With C#CCOc1cccc(Nc2ncc3ncn(C4CCN(C(=O)CCl)C4)c3n2)c1 (stereo not given) as the compound, how does the growth read?
A: -41.4% [6.25 µM] (active)

Q: CCn1cc(C(=O)NN=C2CCCC2)c(=O)c2ccc(C)nc21 was tested. Which growth did it give?
A: 93%

Q: How did the growth turn out when CN(C)C(=O)c1cc2cnc(Nc3ccc(-c4csc5c(=S)cc(N6CCOCC6)oc45)cc3)nc2n1C1CCCC1 was run?
A: 4.89% (active)

Q: For O=C(/C=C/C12c3ccccc3C(c3ccccc31)C1C(=O)NC(=O)C12)c1ccncc1 (stereo not given), which growth is on record?
A: 13.4%

Q: Which growth does the source give for CCOC(=O)C1=C(C)NC(=O)NC1c1c(Cl)n(-c2ccccc2)c2ccccc12 (stereo not given) here?
A: 83.2%

Q: For Clc1ccc(/C=N\N2CCCCCC2)cc1, which growth is on record?
A: 101% and 110%

Q: For CCCCCC#CC1OC23CCCCC2C(C#N)(C(=N)O3)C1(C#N)C#N (stereo not given), which growth is on record?
A: 95.5%

Q: For Cc1ccc(-c2nc([P+](c3ccccc3)(c3ccccc3)c3ccccc3)c(Nc3ccccc3)o2)cc1, which growth is on record?
A: -29.9% (active)

Q: How did the growth turn out when COc1cc(/C=N/NC(=O)CCN2c3ccccc3Sc3ccccc32)cc(OC)c1OC was run?
A: 90.8%

Q: Which growth does the source give for Cc1nnc(NS(=O)(=O)c2ccc(N=Nc3ccc(N)nc3N)cc2)s1 here?
A: 108% and 106%

Q: CCCc1cc(C(N)=S)ccn1 was tested. Which growth did it give?
A: 107%

Q: Which growth does the source give for CC1(Cc2ccccc2)CC2=C(C(=O)O1)C(c1ccccc1)NC(=O)N2 (stereo not given) here?
A: 106%

Q: How did the growth turn out when Cc1ccc(Cc2cnc(NC(=O)c3cc(C)oc3C)s2)cc1 was run?
A: 51.6%

Q: With COc1cc(NC2CCCCC2O)c2nc(-c3ccc(Cl)cc3)ccc2c1 (stereo not given) as the compound, how does the growth read?
A: 78.9% and 86.7%

Q: CCN(CC)/C([O-])=c1\cccc\c1=C1\N=C(c2ccccc2)N=C1[n+]1ccc(-c2ccccc2)cc1 was tested. Which growth did it give?
A: 91.6%

Q: With CC1=C2[C@@H](CC1)[C@]1(C)O[C@@](C(C)C)(C[C@H]1OC(=O)CO)[C@H]2OC(=O)C1CC1c1ccccc1 (stereo not given in full) as the compound, how does the growth read?
A: 84.6%

Q: Which growth does the source give for Nc1ncnc2c1C(c1ccc([N+](=O)[O-])cc1)c1sc3c(F)cccc3c1O2 (stereo not given) here?
A: 98.3%

Q: O=C([C@H]1C[C@H]1c1ccc(S(F)(F)(F)(F)F)cc1)N1CCN(c2cc(Cl)ccc2C(F)(F)F)CC1 was tested. Which growth did it give?
A: 95.9%

Q: With CN(C)CCCn1c2nc(=O)[nH]c(=O)c-2nc2cc(Cl)c(Cl)cc21 as the compound, how does the growth read?
A: 13.6%

Q: With C=C1CC[C@@H]2[C@](C)(COC(C)=O)[C@H](OC(C)=O)CC[C@@]2(C)[C@@H]1CC(Nc1ccc(S(=O)(=O)Nc2nccs2)cc1)C1=CCOC1=O (stereo not given in full) as the compound, how does the growth read?
A: -72.7% (active)

Q: How did the growth turn out when Cc1ccc(C(=O)c2ccc(CC(=O)N=Nc3c(O)[nH]c4ccc(OC(F)(F)F)cc34)n2C)cc1 was run?
A: 95.7%

Q: CN1Cn2c(ccc2C(F)(F)F)C(=O)CS1(=O)=O was tested. Which growth did it give?
A: 104%

Q: How did the growth turn out when O=C1/C(=C/c2cn(-c3ccccc3)nc2-c2ccccc2)SC(=S)N1c1ccc(Cl)cc1 was run?
A: 84.4%

Same assay, conditions: 100 µM

Q: Which growth does the source give for COc1ccc(C(=O)/C=C/c2ccc(OCc3ccc(Cl)cc3)cc2)cc1OC here?
A: 9.15% (active)
